aSyn 5UTR act – Activators via SNCA 5'UTR binding, MLPCN | activity score, % (tested at 7.5 µM), hits read low | 300,000 compounds, 7.1% hits | alpha-synuclein 5'UTR reporter, activators screen; in the data active means activity score below about -60%
Of the large screens only hits and unclear results are named; the others gave an inactive call. The list is a sample of the results.

O=C(/C=C/c1cccs1)Nc1cccnc1	aSyn 5UTR act -175
COc1ccc(C(=O)Nc2nc3cc4c(cc3s2)OCO4)c(OC)c1	aSyn 5UTR act -98
Clc1ccc2oc(-c3ccccc3)nc2c1	aSyn 5UTR act -151
Cc1ccc2nc(CSc3nc(C)ccc3C#N)[nH]c2c1	none
Cc1nc(C(C)NC(=O)CCc2nnc(CCCc3ccccc3)o2)c(C)s1 (stereo not drawn)	aSyn 5UTR act -174
Cc1nc(C(F)(F)F)ccc1C(=O)NCC(O)c1ccccc1 (stereo not drawn)	aSyn 5UTR act -67
CCc1ccc(-c2nc(C(N)=O)c3[nH]c(=O)n(-c4ccccc4OC)c3n2)cc1	none
O=C(O)c1ccc(NNC(=S)Nc2cc(C(F)(F)F)ccc2Cl)cc1	aSyn 5UTR act -141
CC(=O)Nc1ccc(N/C=C/C(=O)c2ccco2)cc1	aSyn 5UTR act -323
Cc1ccc(-c2ccnc3c(Cl)c(C)nn23)cc1	none
COc1ccc(/C=C/C(=O)c2ccc([N+](=O)[O-])o2)cc1	aSyn 5UTR act -62
Cc1ccc(-c2nnc(SCC(=O)Nc3ccccc3F)o2)cc1	none
COc1cc(Cl)ccc1OCc1cc(C(=O)N2C[C@]3(C)C[C@H]2CC(C)(C)C3)no1	aSyn 5UTR act -87
COc1ccc(-c2noc(-c3ccc(Br)o3)n2)cc1	aSyn 5UTR act -212
O=C(Nc1ccc(N2CCOCC2)c(Cl)c1)c1ccco1	aSyn 5UTR act -69.0
N/C(=N\OC(=O)CCCc1ccccc1)c1ccccn1	aSyn 5UTR act -69
COc1cccc(/C=N/n2cnc3ccccc32)c1OC	aSyn 5UTR act -191.3
O=C(CSc1nnc(-c2ccccc2)o1)N1CCCCC1	aSyn 5UTR act -74.3
COc1ccc(N=C(N)SCc2ccccn2)cc1	aSyn 5UTR act -79.3
Cc1cc(NC(=O)c2noc3c2CCCC3)no1	aSyn 5UTR act -107
O=C1CN(c2ccccc2)C(=S)N1C(=O)c1ccc(Br)cc1	aSyn 5UTR act -150
Cc1ccsc1/C=N/Nc1nc(Cl)c(Cl)cc1Cl	aSyn 5UTR act -161.6
CCc1nnc(NC(=O)/C=C/c2ccco2)s1	aSyn 5UTR act -501.0
CCn1c2ccccc2c2cc(NC(=O)C(=O)N3CCOCC3)ccc21	aSyn 5UTR act -63
Cc1ccc(N=Nc2ccc(N)cc2C)c(S(N)(=O)=O)c1	aSyn 5UTR act -80.5
N#C/C(=C\c1c(N2CCN(c3ccccc3)CC2)nc2ccccn2c1=O)C(N)=O	aSyn 5UTR act -71
Cc1ccc2c(c1)[nH]c1c(=O)n(Cc3ccco3)cnc12	aSyn 5UTR act -118
C/C(=N/NC(=O)c1ccccc1)c1ccc(NC(=O)C(F)(F)F)cc1	aSyn 5UTR act -69
COC(=O)c1ccc(/C=N/NC(=O)c2cccc(F)c2)cc1	aSyn 5UTR act -133.9
COc1ccc(-c2coc3cc(OC)cc(O)c3c2=O)cc1	aSyn 5UTR act -129.8
c1ccc(-c2nc3ccccc3[nH]2)cc1	aSyn 5UTR act -138.4
Cc1cc(NC(=O)COc2ccccc2)ccc1Cl	aSyn 5UTR act -96
Cc1cccc(N(C)S(=O)(=O)c2ccc(-c3cc(C)no3)s2)c1	none
CC1(C)CCCN(Cc2c(O)ccc3c(=O)c(-c4nc5ccccc5s4)c(N)oc23)C1	aSyn 5UTR act -125
Cc1nc(OCC(C)C)c2sc3nc4c(cc3c2n1)COC(C)(C)C4	aSyn 5UTR act -130
Nc1nc(F)nc2c1ncn2[C@@H]1O[C@H](CO)[C@@H](O)[C@H]1O	none
N#C/C(=C\c1cccnc1)c1nc2c(s1)CCCC2	aSyn 5UTR act -141
COc1cc(O)oc1C=Nc1ccc(C(=O)O)cc1	aSyn 5UTR act -91
CC(C)COc1ccc(-c2nnn(CC(=O)N3CCCC3)n2)cc1	aSyn 5UTR act -89.4
CC[C@@H](C)[C@H](CNC)NC[C@@H](Cc1cccc2ccccc12)NCCc1cccc(C(F)(F)F)c1	none
Nc1cccc2c1C(=O)N(CCOc1ccc(F)cc1)C2=O	aSyn 5UTR act -118
Cc1cc(C)nc(NC(=O)/C=C/c2ccc3c(c2)OCO3)c1	aSyn 5UTR act -206.9
O=C(/C=C/c1cccs1)Nc1nncs1	aSyn 5UTR act -162
O=C(Nc1ccc(C(F)(F)F)cc1)c1ccc2ncsc2c1	aSyn 5UTR act -167
CCCn1cccc(C(=O)Nc2ccc(OC)cc2)c1=O	aSyn 5UTR act -82
O=C(NCCC1=CCCCC1)C(=O)c1c[nH]c2ccccc12	aSyn 5UTR act -81
Cc1ccc2nc3ccc(N4CCN(C)CC4)nn3c(=O)c2c1	aSyn 5UTR act -137
Cc1ccc2nc(-c3cccnc3)oc2c1	aSyn 5UTR act -80
O=C(Nc1ncccc1O)c1ccc2c(c1)OCCO2	aSyn 5UTR act -222.2
CCOc1ccc(CCNC(=O)c2nnn(CC(=O)Nc3ccc(C)cc3)c2N)cc1OCC	aSyn 5UTR act -71
OCCCCNc1cccc2ccccc12	aSyn 5UTR act -64
O=C(c1cc(COc2ccc(F)cc2F)on1)N1CCSCC1	aSyn 5UTR act -117
CNc1cccc2c1C(=O)c1ccccc1C2=O	aSyn 5UTR act -119.3
O=C(c1ccc2nc(Cc3cccc(Cl)c3)oc2c1)N1CCOCC1	aSyn 5UTR act -98.6
